Assay results: PubChem BioAssay AID1851 (National Center for Advancing Translational Sciences (NCATS), 2009)
The campaign covered roughly 16,000 compounds. About 4,000 (25%) were called active. Not shown: some 26% with an inconclusive outcome. Not all results are given here. Unmarked numbers belong to inactive results. The call rests on the fitted dose curve; in most records, active means well fitted curve in the direction sought with a large enough effect; inconclusive means small, poorly fitted or top-dose-only effect, or effect the other way; inactive means no such curve, though single readings can be large or run the other way.

target: Cytochrome P450 2C9 (Homo sapiens) (UniProt P11712); assay: Cytochrome panel assay with activity outcomes; conditions: recombinant CYP, pro-luciferin dealkylation, luminescence, p450-cyp2c9; series mostly up to 57.1 µM; activity, negative = inhibition: at the top concentration
Sequence (P11712 whole entry, looked up): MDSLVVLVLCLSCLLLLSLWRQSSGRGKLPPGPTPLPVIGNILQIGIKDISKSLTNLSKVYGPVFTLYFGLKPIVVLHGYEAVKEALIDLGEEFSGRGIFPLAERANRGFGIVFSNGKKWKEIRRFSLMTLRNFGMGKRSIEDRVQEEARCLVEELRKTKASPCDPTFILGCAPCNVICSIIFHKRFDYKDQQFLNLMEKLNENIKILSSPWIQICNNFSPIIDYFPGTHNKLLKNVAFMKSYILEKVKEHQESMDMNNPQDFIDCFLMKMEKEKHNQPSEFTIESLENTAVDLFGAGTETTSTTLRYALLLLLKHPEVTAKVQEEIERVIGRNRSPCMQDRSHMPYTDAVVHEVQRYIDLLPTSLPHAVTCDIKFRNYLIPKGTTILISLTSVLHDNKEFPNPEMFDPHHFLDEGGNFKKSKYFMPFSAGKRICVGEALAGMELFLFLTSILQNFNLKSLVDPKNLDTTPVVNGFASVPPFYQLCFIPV
On the % scale 0 is the no-effect control and ±100 the full control effect.

Structure (SMILES) | AC50 | activity, negative = inhibition
COc1ccc(CCNC(=O)COc2ccc(S(=O)(=O)NC3CCCCC3)cc2Cl)cc1 | 2.51 µM (active) | –
CCC(=O)OCN1C(=O)C=CC1=O | – | 22.6% [at 11.4 µM]
C#CCCCO/N=C1/C[C@@H](O)[C@@H](O)[C@@H]2[C@@H]3C(=O)N(CCC(=O)OCC)C(=O)[C@H]3CC[C@H]12 | – | 12.8% [at 11.4 µM]
O=C(NCc1ccccc1Cl)c1cnccn1 | – | -20.1%
COc1ccc(-n2cnc3sc(-c4ccccc4)cc3c2=O)cc1 | – | -26.2%
CS(=O)(=O)Nc1cccc(-c2cncnc2NCc2cccnc2)c1 | – | -3.43% [at 2.29 µM]
Cc1ccc(N2C(=O)C(Cl)=C(NCc3ccccc3)C2=O)c(C)c1 | 5.62 µM (active) | –
COc1ncc2ncc(=O)n(Cc3cccs3)c2n1 | – | -14.3%
O=C(c1cc(C(F)(F)F)cc(C(F)(F)F)c1)N1CCC2(CCN(Cc3ccccc3)CC2)CC1 | – | -0.296%
CCn1cc(-c2nnnn2-c2ccc(Cl)cc2)c(=O)c2ccccc21 | – | -21.4%
CC(C)(C)CC(C)(C)c1ccc(OCOCCOCCO)c(Cc2cc(C(C)(C)CC(C)(C)C)cc(Cc3cc(C(C)(C)CC(C)(C)C)ccc3OCOCCOCCO)c2OCOCCOCCO)c1 | – | 2.53% [at 25.6 µM]
Cn1c(=O)c2[nH]c(CSCc3ccccc3)nc2n(C)c1=O | – | -13.3% [at 11.4 µM]
C(=N\N1CCN(C2c3ccccc3-c3ccccc32)CC1)/c1cccnc1 | 0.2 µM (active) | –
CN(C)CCCN1CC(C(=O)O)CC1=O (stereo unspecified) | – | -8.24%
COc1cc(-c2nc3ccccn3c2/N=C/c2ccccc2)ccc1O | 14.1 µM (active) | –
NC(=O)CNC(=O)[C@@H]1CC2(CC(c3ccccc3)=NO2)CN1C(=O)c1ccc(Br)cc1 (stereo partly specified) | – | -2.63%
CC1(C)CC(=O)C/C(=N/NC(=O)CCCOc2ccc(Cl)cc2Cl)C1 | – | 17.7%
CCOC(=O)c1c2c(n3ccccc13)C(=O)c1ccccc1C2=O | – | -20.1% [at 11.4 µM]
C=CC[C@@H]1C=C[C@@H](O/N=C\[C@@H](OC)[C@H](C)/C=C\CC(=O)OC)[C@@H](CO)O1 | – | 21.3% [at 11.4 µM]
COCCn1c(=O)c(-c2ccccc2)nc2cnc(Nc3cccc(OC)c3)nc21 | – | -9.31%
COc1ccccc1-n1c(SCC(=O)Nc2ccccc2F)nc2[nH]ncc2c1=O | 15.8 µM (active) | –
CCNC(=O)c1ccc(-n2nc(C)cc2-c2ccccc2)cc1 | 7.94 µM (active) | –
Cn1c2c(c(=O)n(C)c1=O)C1(C(=O)Nc3ccccc31)C(C#N)=C(N)O2 (stereo unspecified) | – | -25.5%
COCCNc1ncnc2ccc(-c3c(C)noc3C)cc12 | – | 7.8% [at 2.29 µM]

Structure (SMILES) | AC50 | activity, negative = inhibition
CCOC(=O)N1CCN(c2c(-c3ccccc3)c3cc(Cl)ccc3[nH]c2=O)CC1 | 1.26 µM (active) | –
c1ccc2oc(C3=NCCN3)cc2c1 | – | 6.13%
N#Cc1c(N)nc2c(c1-c1cccc(O)c1)CCCCCC2 | 8.91 µM (active) | –
N#Cc1cccc(NC(=O)N2CCCC3(CCN(C(=O)c4cc(C(F)(F)F)cc(C(F)(F)F)c4)CC3)C2)c1 | – | 1.82%
COc1ccc(CC(=O)Nc2cccc(/C(C)=N/NC(=O)c3cccc([N+](=O)[O-])c3)c2)cc1 | 1.58 µM (active) | –
CCC[C@@H]1C[C@@]1(CCC)C(NS(=O)(=O)c1cccc2cccnc12)c1ccc(Cl)cc1 (stereo partly specified) | 7.94 µM (active) | –
CN(C)C(=O)c1ccc(-c2cc(NCc3ccccc3)ncn2)cc1 | – | 6.12% [at 2.29 µM]
c1cc(-c2sc(-c3ccncc3)c(-c3ccncc3)c2-c2ccncc2)ccn1 | 2 µM (active) | –
O=C(/C=C/c1ccc2ccccc2c1)c1ccoc1 | – | 5.04%
O=C(NNC(=O)c1cc(-c2ccc(Cl)c(Cl)c2)nc2ccccc12)Nc1ccccc1 | 4.47 µM (active) | –
CCC(=O)c1ccc(OCC(O)CN(CCc2ccccc2)Cc2ccccc2)cc1 (stereo unspecified) | 3.16 µM (active) | –
Cc1cc(C(=O)CSc2nnc(N)s2)c(C)n1CCc1ccc(F)cc1 | 1.12 µM (active) | –
COc1ccc(NC(=O)CSc2nnc(Cc3cccn3C)n2CCc2ccccc2)c(OC)c1 | 11.2 µM (active) | –
COc1ccc(S(=O)(=O)N2CCN(CC(=O)Nc3cc(OC)cc(OC)c3)CC2)cc1 | – | 19.8%
CCc1c(C)c(C#N)c2nc3ccccc3n2c1N1CCN(c2cc(C)ccn2)CC1 | 1.26 µM (active) | –
CS(=O)(=O)N1CCC2(CCN(C(=O)Nc3cccc(F)c3)CC2)CC1 | – | -4.47%
COc1cc(OC)c(C(=O)CCCCN2CCC3(CC2)NC(=O)NC3=O)cc1NS(=O)(=O)c1ccc(C(F)(F)F)cc1 | – | 22.9%
Cc1cccc(C)c1NC(=O)CCN1C(=O)C2C3CCC(C3)C2C1=O (stereo unspecified) | – | -43.2%
O=C(CSc1nc2ccccc2s1)N1c2ccccc2Sc2ccccc21 | 1.12 µM (active) | –
COc1ccc(/C=N/NC(=O)c2ccn[nH]2)cc1COc1ccc(F)cc1 | 25.1 µM (active) | –
O=C(CSc1nc2ccccc2c(=O)n1Cc1ccccc1)NCc1ccco1 | – | -22.6%
CN(C)CCNC(=O)c1cc(Br)ccc1Cl | – | 21.3%
Cc1cc(NC(=O)CSc2nc3ccsc3c(=O)n2Cc2ccccn2)n[nH]1 | 28.2 µM (active) | –
Cc1cc(NC(=O)Nc2ccc(N(C)C)cc2)c2cc(F)cc(F)c2n1 | 6.31 µM (active) | –

Structure (SMILES) | AC50 | activity, negative = inhibition
C/C(CCc1ccc2c(c1)OCO2)=N\N=C1\NC(=O)CC(C(=O)Nc2ccccc2)S1 (stereo unspecified) | 7.94 µM (active) | –
O=C(O)c1ccc(S(=O)(=O)N=Nc2c(O)[nH]c3ccccc23)cc1 | – | 3.79% [at 11.4 µM]
CCNc1ncc2nc(-c3cc(F)cc(F)c3)c(=O)n(CCC#N)c2n1 | – | 20.9%
CNC(=S)NNC(=O)COc1ccccc1C | – | 32.9%
N#Cc1c(-c2ccccc2)nc2n(c1=O)CCS2 | – | -5.83%
O=C(O)c1ccc(Sc2nnnn2-c2ccccc2)c([N+](=O)[O-])c1 | – | 19%
CCCCn1c(SCc2c(C)noc2C)nc2cc(S(N)(=O)=O)ccc21 | 10 µM (active) | –
COc1ccccc1-c1nc(N2CCOCC2)c2ccccc2n1 | – | 8.77% [at 2.29 µM]
CCOc1ccc(C(=O)CN2CCN(S(=O)(=O)c3ccc(F)cc3)CC2)cc1 | – | -47.6%
COc1ccc(C(NC(=O)c2ccc(-c3ccccc3)cc2)c2ccccc2)cc1 (stereo unspecified) | inactive | –
O=C(Oc1ccc2c(c1)CN(Cc1ccccc1)CO2)c1ccccc1 | – | -0.387% [at 11.4 µM]
Brc1ccc(-c2csc(N3CCC(c4ccccc4)C3)n2)cc1 (stereo unspecified) | 10 µM (active) | –
CN[C@H]1[C@@H](O[C@@H]2[C@H](O[C@@H]3[C@@H](O)[C@@H](O)[C@@H](N=C(N)N)[C@@H](O)[C@@H]3N=C(N)N)O[C@H](C)[C@@]2(O)C=O)O[C@@H](CO)[C@@H](O)[C@H]1O | inactive | –
C[N+]1(CC(=O)OCCCc2ccccc2)CCOCC1 | – | -7.29%
Cn1c(CCN2CCCCC2)nc2cc([N+](=O)[O-])ccc21 | – | -0.958%
CC(C)(C)c1ccc(COC(=O)CNC(=O)CNC(=O)Cc2ccccc2)cc1 | – | -35.6%
O=C(c1sc2ccccc2c1Cl)N(Cc1ccccc1)C1CCS(=O)(=O)C1 (stereo unspecified) | 3.98 µM (active) | –
CCc1cccc(NC(=O)CN(C)S(=O)(=O)c2cnc[nH]2)c1 | 0.631 µM (active) | –
Cc1ccc(NC(=O)c2sccc2SCc2cccc(C(F)(F)F)c2)cc1 | 2.51 µM (active) | –
CCCCCCCCCCCCCCCCCCOC[C@@H](COP(=O)([O-])OCC[N+](C)(C)C)OC | – | 11.6%
O=c1c(-c2cccc(F)c2)nc2cncnc2n1Cc1ccccc1Cl | 7.94 µM (active) | –
Cc1ccc(OCC(=O)NNC(=O)c2cccnc2)cc1 | – | 0.128%
CC(=O)c1ccc(OC(=O)C2c3ccccc3Oc3ccccc32)cc1 | 28.2 µM (active) | –
Cc1ccc(OCC(=O)N2CCN(c3ccc([N+](=O)[O-])c(N4CCOCC4)c3)CC2)cc1 | 7.94 µM (active) | –

Structure (SMILES) | AC50 | activity, negative = inhibition
Cc1nc2cnc(Oc3cccc(Cl)c3)nc2n(C2CC2)c1=O | 12.6 µM (active) | –
CCN=C(Nc1cccc(F)c1)SC1CC(=O)N(c2ccc(OC)cc2)C1=O (stereo unspecified) | 6.31 µM (active) | –
C/C(CCC(=O)OC[C@@H]1O[C@H](C#Cc2ccccc2)C=C[C@@H]1Oc1ccc(C)cc1)=N/O[C@@H](C)CN1CCCCc2nc(C)c(C)cc21 | – | -2.52% [at 11.4 µM]
N#CC(=C(/N)Sc1ccccc1N)/C(C#N)=C(/N)Sc1ccccc1N | – | 3.74%
O=C(O)/C=C\[C@H](O)c1ccc(Cl)cc1 | – | -12.8%
CCC(C(=O)NC(C)(C)C)N(C(=O)Cn1nnc(-c2cccs2)n1)c1cnc2ccccc2c1 (stereo unspecified) | 2.82 µM (active) | –
CCOC(=O)C(C)(C)[C@H](O)C(C)C | – | -6.81% [at 11.4 µM]
Cc1onc(-c2ccccc2Cl)c1C(=O)NCC(=O)O | – | -18%
O=C(O)[C@H]1[C@H](C(=O)O)[C@H](C(=O)O)C[C@@H]1C(=O)O | – | 7.74% [at 11.4 µM]
COC(=O)C/C=C\[C@@H](C)[C@@H](/C=N\O[C@@H](C)c1cn([C@H]2COC[C@H]2O)nn1)OC | – | -15.9% [at 11.4 µM]
O=C(Cn1c(-c2cscn2)nc2ccccc21)Nc1cc(F)ccc1F | 15.8 µM (active) | –
CC[C@]1(C)CC(=O)NC1=O | inactive | –
CC(=O)NCCc1ccc(O)c(O)c1 | – | -8.63%
c1ccc(Nc2nc(-c3cccnc3)nc3ccccc23)cc1 | – | -0.938% [at 2.29 µM]
C=CC[C@@H]1C=C[C@@H](O/N=C\c2ccc(C(=O)N3[C@H](c4ccc(C)cc4)[C@@H](C)CC[C@H]3C(=O)OC)cc2)[C@@H](CO)O1 | 3.98 µM (active) | –
COCCn1c(=O)cnc2cnc(Nc3ccccc3)nc21 | inactive | –
Cc1ncsc1C(=O)N1N=C2/C(=C/c3ccccc3)CCCC2C1c1ccccc1 (stereo unspecified) | 2.82 µM (active) | –
Cc1cc(C)n2nc(SCc3cc(=O)oc4ccc5ccccc5c34)nc2n1 | 8.91 µM (active) | –
CCC(=O)Nc1ccc(C(=O)NNC(=O)c2cccs2)cc1 | – | 11.9%
O=c1c(-c2ccc(O)cc2)coc2cc(O)cc(O)c12 | – | -21.8%
Cc1c(C2CCN(CCc3ccccc3)CC2)noc1-c1ccc(Cl)cc1 | – | -12.1%
COc1ccc2[nH]c(-c3ccccc3)c(CCNC(C)=O)c2c1 | 15.8 µM (active) | –
O=c1[nH]c2cc(Br)cnc2nc1/C=C(\O)c1ccc(F)cc1 | – | -13.1%
OC[C@H]1NC[C@H](O)[C@@H](O)[C@H]1O | – | 22.1%
